# From PubChem BioAssay AID588413 (Sanford-Burnham Center for Chemical Genomics, 2011)
# In all, about 340,000 compounds went through this assay and about 2,500 (0.74%) were called active. The sample holds actives, similar compounds and a random draw of the others, so the mix is not that of the screen. Unmarked numbers belong to inactive results.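 Rule for the calls: active = inhibition above about 55% (limit read from the data); inactive = the rest.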
# Assay: Gli-Sufu pathway antagonists, primary screen, luciferase luminescence, Sufu-KO-LIGHT cells, uHTS (AID 588413);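 note: 0% = DMSO-treated cells and 100% = wells with medium but no cells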
# Conditions: Sufu-KO-LIGHT fibroblasts, Gli luciferase reporter luminescence; at 5 µM; active compounds read high
row,Structure (SMILES),inhibition
1,Oc1ccc2ccccc2c1N=Nc1nccs1,75.4% (active)
2,Cc1ccc(C(CNC(=O)Nc2cccc(C)c2)N2CCN(C)CC2)cc1 (stereo not given),44.3%
3,CCOC(=O)C1=C(C)c2ccccc2OC1(C)C(=O)OCC (stereo not given),-1.26%
4,CC(=O)c1ccc(S(=O)(=O)NC2CC(=O)N(c3ccc4c(c3)OCCO4)C2)cc1 (stereo not given),-3.34%
5,CCn1c(C)cc(=O)cc1-c1ccc(Cl)cc1,8.82%
6,COc1cccc(OCc2cc(C(=O)N3CCN(C(=O)c4ccco4)CC3)no2)c1,-5.15%
7,Cc1ccccc1N1CCN(CC(=O)NCc2ccc(Cl)cc2)CC1,6.04%
8,COc1ccc(/C(C)=N\NC(=O)c2ccc(-c3ccccc3)cc2)c(F)c1,2.32%
9,CC(C)OCCCNc1ncnc2c1[nH]c1ccc(F)cc12,62% (active)
10,Oc1c(CN2CCN(c3ccc(F)cc3)CC2)cc(Cl)c2cccnc12,92.7% (active)
11,O=C1C(Cl)=C(N2CCOCC2)C(=O)N1c1ccccc1,0.4%
12,Cc1ccc(O)c(NC(=O)COc2cc(C)ccc2C)c1,63.9% (active)
13,CN(C)c1ccc(CNC2C3CC4CC(C3)CC2C4)cc1 (stereo not given),1.25%
14,CCN(CC)CCCC(C)n1c2nc(=O)[nH]c(=O)c-2nc2cc(Cl)ccc21 (stereo not given),83.6% (active)
15,COc1ccccc1N1CCN(C(=O)c2c(-c3c(Cl)cccc3Cl)noc2C)CC1,-1.94%
16,N#CCC(=O)NC(=O)NCC1CC1,-8.84%
17,O=C(NCCC1CCCCN1S(=O)(=O)c1cccs1)C(=O)Nc1ccc(F)cc1F (stereo not given),15.3%
18,O=c1ccn(Cc2ccccc2Cl)cc1,17%
19,CCCCNc1nc2c(c(=O)[nH]c(=O)n2C)n1CCOc1ccccc1,-15.8%
20,O=C(NOCc1ccccc1)c1cccc([N+](=O)[O-])c1,-14.1%
21,CCN1CCC2(CCN(Cc3cn[nH]c3-c3ccc(OC)c(F)c3)C2)C1 (stereo not given),7.07%
22,COc1ccc(C(=O)OCC(=O)NCC2CCCO2)cc1[N+](=O)[O-] (stereo not given),-0.12%
23,CCN(CC(=O)Nc1ccccc1C(F)(F)F)C(=O)C1CCN(C(=O)Nc2ccccc2)CC1,7.33%
24,CC(=O)NCc1ccc(S(=O)(=O)NC2CCN(Cc3ccccc3)CC2)cc1,-8.88%
25,CC(C)(C)OC(=O)C[C@@H]1C/C=C\C[C@@H](CC(=O)N[C@H](CO)Cc2ccccc2)C(=O)NC[C@@H](c2ccccc2)OC1=O,-21.7%
